FPRL1 ligand – human FPRL1 ligands by binding competition, primary screen, cell-based, FPR counter-screen, flow cytometry; N-formyl peptide receptor 2 (Homo sapiens), P25090; inhibition, % (test concentration not listed); hit rate 0.3% among 24,000; AID 441, 2006; FPRL1-expressing cells, fluorescent ligand binding inhibition;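 further: 0% = buffer alone and 100% = receptor blocker peptide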
S aureus QS inh – S. aureus quorum sensing inhibitors, primary screen, RNAIII-GFP reporter, flow cytometry; S. aureus RN6390 RNAIII-GFP reporter, AIP-induced, flow cytometry 3 h; inhibition, % at 2 µM; hit rate 0.3% among 24,000;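 active means share of bacteria positive for the green fluorescent reporter and its mean brightness both inhibited by 50% or more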;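 further: 0% = AIP-stimulated control and 100% = unstimulated bacteria without AIP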
FPR ligand – human FPR ligands by binding competition, primary screen, cell-based, FPRL1 counter-screen, flow cytometry; inhibition, % (concentration not given with the values); FPR-expressing cells, fluorescent ligand binding; AID 440, 2006; hit rate 0.74% among 24,000; fMet-Leu-Phe receptor (Homo sapiens), P21462;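 further: 0% = buffer wells and 100% = receptor blocker peptide wells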
Target sequence (P21462 whole entry, looked up): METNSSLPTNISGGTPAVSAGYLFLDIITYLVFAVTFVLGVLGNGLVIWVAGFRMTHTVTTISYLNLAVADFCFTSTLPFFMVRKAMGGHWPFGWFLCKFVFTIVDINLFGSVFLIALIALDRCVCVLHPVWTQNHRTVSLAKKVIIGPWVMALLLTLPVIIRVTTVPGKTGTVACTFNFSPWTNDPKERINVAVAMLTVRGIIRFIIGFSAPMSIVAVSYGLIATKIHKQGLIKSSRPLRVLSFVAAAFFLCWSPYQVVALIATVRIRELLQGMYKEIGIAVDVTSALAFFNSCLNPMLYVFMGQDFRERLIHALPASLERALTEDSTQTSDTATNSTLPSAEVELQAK
Prostate diff – activators of LNCaP prostate cell differentiation, primary screen, flow cytometry side scatter; 4 d; side scatter shift, % at 10 µM; hit rate 0.56% among 24,000;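 active means side scatter shift above 30%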;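 further: androgen-responsive LNCaP prostate cancer cells in charcoal-stripped serum medium; percent of cells past a gate set so DMSO wells show 10% shift; higher shift means more granular cells and more differentiation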
Numbers without * were called inactive; ? = inconclusive; . = not tested or not shown; ! = not active in a repeat. Hits are enriched below; roughly 1.7% of the tested compounds scored in any of these assays. Unless noted, no stated cut-off is given here; in the data, active means inhibition above about 30%; inconclusive means no clear call, values can overlap the other calls; inactive means below that.

SMILES	FPRL1 ligand	S aureus QS inh	FPR ligand	Prostate diff
CCS(=O)(=O)NCC(c1cccnc1)N1CCN(c2ccccc2F)CC1 (stereo not given)	-1	-5	3	5
Cc1ccccc1-c1nc(CN2CCC(C(=O)NCCCN3CCCC3)CC2)c(C)o1	1	0	3	65*
C=CCOc1cccc(C2C(C(=O)c3ccco3)=C(O)C(=O)N2CCN2CCOCC2)c1 (stereo not given)	-2	.	63*	.
CSc1nc2c(c(=O)[nH]1)C(c1ccncc1)C(C(=O)OC(C)C)=C(C)N2 (stereo not given)	1	4	4	8
O=C(c1ccccc1)c1ccc(N2CCNCC2)cc1	1	0	-6	41*
CC(C)N=c1cc2n(-c3ccc(Cl)cc3)c3ccccc3nc-2cc1Nc1ccc(Cl)cc1	18	70*	8	1
CCC(=O)NC(C)C(c1cccs1)N1CCN(c2ccccc2)CC1 (stereo not given)	47*	0	-4	11
COc1ccc(CNC(=O)CCCCCn2c(SCC#N)nc3cc4c(cc3c2=O)OCO4)cc1	5	6	5	3
CCCc1cc(C(=O)NCC(C)C)no1	0	-2	-1	12
C=CCn1c(NC(=O)c2ccccc2)c(C#N)c2nc3ccccc3nc21	32*	.	?	.
CCOC(=O)c1c(NC(=O)C2C3CCC(O3)C2C(=O)O)sc(C)c1-c1ccc(C)cc1 (stereo not given)	-4	.	46*	.
CCOC(=O)CCC(=O)O[C@H]1[C@H](O[C@@H]2[C@@H](C)[C@H](O[C@H]3C[C@@](C)(OC)[C@@H](O)[C@H](C)O3)[C@@H](C)C(=O)O[C@H](CC)[C@@](C)(O)[C@H](O)[C@@H](C)C(=O)[C@H](C)C[C@@]2(C)O)O[C@H](C)C[C@@H]1N(C)C	-2	52*	0	1
Cc1ccccc1-c1nc(CN2CCC(C(=O)NCCCN3CCOCC3)CC2)c(C)o1	2	1	-4	16
Cc1cccc(-n2nc3c(c2NC(=O)c2ccco2)CSC3)c1C	-2	-2	96*	5
CCOc1ccc(NC(=O)c2oc3ccccc3c2NC(=O)C(C)C)cc1	-3	-12	-4	16
CSCCC1C(C#N)=C(N)Oc2n[nH]c(-c3cccs3)c21 (stereo not given)	6	9	30*	2
Cc1cccn2c(=O)c3cc(C(=O)N4CCc5ccccc5C4)n(C)c3nc12	2	-2	-1	4
CCC(=O)N1C(C(=O)N2CCCC2)CSC1c1ccc(OC)cc1 (stereo not given)	-5	3	-1	16
CCN1C(=O)/C(=C2\SC(=S)N(CCCOC)C2=O)c2ccccc21	33*	.	23	.
CCc1c(C)sc(NC(=O)c2cc(C)on2)c1C#N	-3	90*	6	2
O=C(NCC1CCCO1)C1CC(c2ccc(Cl)c(Cl)c2)=NO1 (stereo not given)	-3	-1	2	28
COc1cc(NC(=O)c2ccc(COCC(F)(F)F)o2)cc(OC)c1OC	2	2	-7	10
Cc1ccccc1-c1nc(CN2CCC(C(=O)NCc3ccco3)CC2)c(C)o1	-2	3	-7	14
Cc1oc2cc(OCC(=O)O)ccc2c(=O)c1Oc1ccccc1	-9	-3	-3	0
CC(CCc1ccco1)NC(=O)c1cc2c(-c3ccccc3F)nn(C)c2s1 (stereo not given)	1	61*	3	8
SMILES	FPRL1 ligand	S aureus QS inh	FPR ligand	Prostate diff
CCCCOc1cc(C(=O)NCCN(CC)CC)c2ccccc2n1	0	4	49*!	7
Cn1nc(-c2ccc(Cl)cc2)c2cc(C(=O)NCCCN3CCOCC3)sc21	-3	0	-6	31*
O=C(NCCCN1CCN(c2ccc(F)cc2)CC1)c1cccc(N2CCCC2=O)c1	31*	4	-2	7
CCOc1ccc(NC(=O)c2oc3ccccc3c2NC(=O)C2CC2)cc1	-4	-11	-2	16
COc1cc(C2/C(=C(/O)c3ccc(F)cc3)C(=O)C(=O)N2CCCC(=O)O)ccc1O (stereo not given)	-2	-4	-5	10
O=C(NCc1ccc(Cl)cc1)c1noc2c1CCCCC2	2	8	5	8
COc1cc2c3c(c1)/C(=C1/SC(NC(C)=O)=NC1=O)C(=O)N3C(C)(C)C=C2C	11	-1	30*	8
CCOC(=O)c1cc(NC(=O)C2C3CCC(O3)C2C(=O)O)cc(C(=O)OCC)c1 (stereo not given)	15	.	2	.
COc1ccccc1Oc1c(C)oc2cc(OC(=O)c3ccco3)ccc2c1=O	0	.	93*	.
COc1ccc(OC)c(C2C(C(=O)c3ccco3)=C(O)C(=O)N2CCCN2CCOCC2)c1 (stereo not given)	1	.	50*	.
CCOC(=O)c1ccc(NC(=O)N2CCN(Cc3cccc(F)c3)CC2)cc1	-3	-1	-16	16
O=C(C1=C(O)C(=O)N(CCCN2CCOCC2)C1c1ccccn1)c1cccs1 (stereo not given)	-7	.	-2	.
N#Cc1c(N)n(CCNC(=O)c2cccs2)c2nc3ccccc3nc12	-22	-2	-25	2
O=C(NCC1CCCO1)C(=O)NCC(c1ccco1)N1CCN(c2ccccc2F)CC1 (stereo not given)	.	-1	.	.
O=C1c2ccccc2C(Nc2ccc(Cl)cn2)N1c1cccnc1 (stereo not given)	-2	1	-2	7
CCOC(=O)N1CCC(NC(=O)c2cc3c(C)nc4ccccc4c3o2)CC1	28	-2	40*	4
CCC(NC(=O)Nc1cc(OC)c(OC)c(OC)c1)(C(F)(F)F)C(F)(F)F	55*	0	45*	12
O=C(c1ccc(N2CCN(C3CC(=O)N(c4ccc(F)cc4)C3=O)CC2)cc1)c1cccnc1 (stereo not given)	.	-2	.	.
COc1ccccc1-c1c(C)oc2cc(OC(=O)c3ccco3)ccc2c1=O	-1	.	68*	.
CCOc1cccc2cc(-c3csc(NC(=O)CCC(=O)N4CCN(C)CC4)n3)c(=O)oc12	2	-1	4	1
CN(CC(O)COc1ccc(OCC(O)CN(C)C2CCCCC2)cc1)C1CCCCC1 (stereo not given)	-4	-4	-1	37*
Cc1nnc(SCc2cnc(-c3ccccc3)o2)[nH]c1=O	52*	0	63*	9
COc1ccc2cnn(-c3ccccc3)c(=O)c2c1OC	45*	-1	36*	16
Clc1ccc(SCCn2ccnc2)cc1	13	0	-5	7
COc1cccc(N2C(=O)C3ON(c4ccccc4)C(c4cccs4)C3C2=O)c1 (stereo not given)	-3	-1	39*	3
CCOc1ccccc1Oc1c(C)oc2cc(OC(=O)c3ccco3)ccc2c1=O	-4	.	79*	.
CCOC(=O)c1oc2cc(O)ccc2c(=O)c1-c1ccccc1OC	24	.	34*	.
CCn1cc(C(=O)NC2CCC(C)CC2)c(=O)c2cc(S(=O)(=O)N3CCCCC3)ccc21 (stereo not given)	0	6	32*	3
